Among the data in ChEMBL document CHEMBL2218924, “A broad activity screen in support of a chemogenomic map for kinase signalling research and drug discovery” (Biochem J, 2013) are residual activity values, retold here.

Assay [1] deals with Ephrin type-A receptor 7 (Homo sapiens) (UniProt Q15375). The note with it: at 1 µM.
Assay [2] shares this target. The note with it: at 10 µM.
In assay [3] the target is T1, Ephrin type-B receptor 1 (Homo sapiens) (UniProt P54762).
T1 sequence (whole entry): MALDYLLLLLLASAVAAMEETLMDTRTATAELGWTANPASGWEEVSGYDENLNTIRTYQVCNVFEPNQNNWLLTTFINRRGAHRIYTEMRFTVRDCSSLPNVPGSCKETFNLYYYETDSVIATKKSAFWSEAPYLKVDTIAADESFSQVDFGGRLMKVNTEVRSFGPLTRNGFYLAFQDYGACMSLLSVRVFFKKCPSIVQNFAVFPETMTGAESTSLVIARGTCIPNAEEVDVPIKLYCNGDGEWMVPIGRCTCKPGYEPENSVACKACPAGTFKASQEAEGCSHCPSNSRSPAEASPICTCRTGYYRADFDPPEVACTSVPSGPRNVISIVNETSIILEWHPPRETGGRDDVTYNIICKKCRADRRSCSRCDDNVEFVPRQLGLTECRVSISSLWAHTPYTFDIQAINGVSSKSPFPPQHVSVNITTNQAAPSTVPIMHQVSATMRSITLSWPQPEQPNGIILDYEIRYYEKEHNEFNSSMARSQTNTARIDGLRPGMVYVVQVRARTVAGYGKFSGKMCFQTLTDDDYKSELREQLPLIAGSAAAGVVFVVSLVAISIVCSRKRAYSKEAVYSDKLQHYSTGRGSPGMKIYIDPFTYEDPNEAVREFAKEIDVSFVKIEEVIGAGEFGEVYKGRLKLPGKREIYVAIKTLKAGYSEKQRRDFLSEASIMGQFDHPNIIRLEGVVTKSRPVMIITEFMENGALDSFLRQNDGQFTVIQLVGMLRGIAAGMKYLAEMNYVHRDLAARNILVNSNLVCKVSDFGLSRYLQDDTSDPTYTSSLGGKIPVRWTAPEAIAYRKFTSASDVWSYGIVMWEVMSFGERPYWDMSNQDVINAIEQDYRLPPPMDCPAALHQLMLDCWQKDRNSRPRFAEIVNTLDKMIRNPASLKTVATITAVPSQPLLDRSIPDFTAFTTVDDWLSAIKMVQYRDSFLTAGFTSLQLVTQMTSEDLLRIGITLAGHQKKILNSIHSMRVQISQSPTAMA
As to conditions: at 1 µM; call rule not given here.

Assay [4] deals with T1, Ephrin type-B receptor 1 (Homo sapiens). As to conditions: at 10 µM.
The target of assay [5] is T2, Ephrin type-B receptor 4 (Homo sapiens) (UniProt P54760).
T2 sequence (whole entry): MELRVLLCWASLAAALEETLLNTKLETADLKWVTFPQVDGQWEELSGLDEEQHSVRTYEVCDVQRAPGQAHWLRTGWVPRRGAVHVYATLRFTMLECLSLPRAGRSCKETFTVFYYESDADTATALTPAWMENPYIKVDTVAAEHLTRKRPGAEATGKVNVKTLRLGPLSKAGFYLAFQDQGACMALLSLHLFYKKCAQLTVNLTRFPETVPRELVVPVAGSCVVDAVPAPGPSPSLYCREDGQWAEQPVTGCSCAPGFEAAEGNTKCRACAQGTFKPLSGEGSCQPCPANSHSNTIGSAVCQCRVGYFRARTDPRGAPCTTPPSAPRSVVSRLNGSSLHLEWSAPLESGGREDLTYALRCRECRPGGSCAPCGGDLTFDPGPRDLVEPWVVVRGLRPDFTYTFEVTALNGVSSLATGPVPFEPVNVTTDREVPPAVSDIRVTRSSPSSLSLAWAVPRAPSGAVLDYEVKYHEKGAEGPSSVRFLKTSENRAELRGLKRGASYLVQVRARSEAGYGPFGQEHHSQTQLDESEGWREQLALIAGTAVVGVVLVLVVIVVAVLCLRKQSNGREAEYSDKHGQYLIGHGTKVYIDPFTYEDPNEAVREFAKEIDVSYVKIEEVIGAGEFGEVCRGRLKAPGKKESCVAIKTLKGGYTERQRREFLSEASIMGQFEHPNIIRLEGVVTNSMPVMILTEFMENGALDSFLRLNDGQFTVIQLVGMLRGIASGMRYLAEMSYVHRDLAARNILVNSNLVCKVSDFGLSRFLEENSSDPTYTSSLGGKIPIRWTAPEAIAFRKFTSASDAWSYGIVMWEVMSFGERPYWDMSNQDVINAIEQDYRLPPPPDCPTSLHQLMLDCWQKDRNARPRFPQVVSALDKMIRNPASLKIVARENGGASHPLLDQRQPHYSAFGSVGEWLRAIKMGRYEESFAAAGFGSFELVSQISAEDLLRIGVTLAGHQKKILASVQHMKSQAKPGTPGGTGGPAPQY
As to conditions: at 10 µM.

The target of assay [6] is Receptor tyrosine-protein kinase erbB-4 (Homo sapiens) (UniProt Q15303). As to conditions: at 10 µM.
Assay [7] concerns the target Focal adhesion kinase 1 (Homo sapiens) (UniProt Q05397). The note with it: at 1 µM.
For assay [8], the target named is T3, Ephrin type-A receptor 3 (Homo sapiens) (UniProt P29320).
T3 sequence (whole entry): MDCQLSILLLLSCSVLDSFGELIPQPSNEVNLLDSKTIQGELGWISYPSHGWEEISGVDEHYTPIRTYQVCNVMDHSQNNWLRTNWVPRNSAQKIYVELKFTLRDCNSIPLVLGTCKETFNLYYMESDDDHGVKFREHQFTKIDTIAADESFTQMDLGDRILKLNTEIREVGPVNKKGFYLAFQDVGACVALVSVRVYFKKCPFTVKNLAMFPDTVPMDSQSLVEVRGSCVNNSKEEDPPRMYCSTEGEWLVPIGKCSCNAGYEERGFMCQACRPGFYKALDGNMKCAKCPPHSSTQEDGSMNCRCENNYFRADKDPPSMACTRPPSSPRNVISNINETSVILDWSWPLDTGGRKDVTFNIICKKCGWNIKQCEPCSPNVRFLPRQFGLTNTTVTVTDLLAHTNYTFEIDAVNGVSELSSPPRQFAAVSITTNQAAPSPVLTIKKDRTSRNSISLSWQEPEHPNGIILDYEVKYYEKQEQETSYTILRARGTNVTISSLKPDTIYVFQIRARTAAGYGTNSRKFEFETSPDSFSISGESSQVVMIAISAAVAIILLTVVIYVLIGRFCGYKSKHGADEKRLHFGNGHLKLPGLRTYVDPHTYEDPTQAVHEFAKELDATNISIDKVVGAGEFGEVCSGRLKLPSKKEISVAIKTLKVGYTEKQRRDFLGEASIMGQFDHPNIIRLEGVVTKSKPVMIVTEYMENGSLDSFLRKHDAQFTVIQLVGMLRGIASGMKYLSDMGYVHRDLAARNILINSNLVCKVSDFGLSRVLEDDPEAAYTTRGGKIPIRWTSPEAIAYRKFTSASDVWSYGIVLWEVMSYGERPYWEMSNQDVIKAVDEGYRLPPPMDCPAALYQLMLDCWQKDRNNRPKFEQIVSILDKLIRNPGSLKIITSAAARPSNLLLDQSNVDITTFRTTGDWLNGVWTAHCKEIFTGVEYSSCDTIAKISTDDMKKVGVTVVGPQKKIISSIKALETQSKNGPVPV
As to conditions: at 10 µM.

The target of assay [9] is T4, Ephrin type-B receptor 2 (Homo sapiens) (UniProt P29323).
T4 sequence (whole entry): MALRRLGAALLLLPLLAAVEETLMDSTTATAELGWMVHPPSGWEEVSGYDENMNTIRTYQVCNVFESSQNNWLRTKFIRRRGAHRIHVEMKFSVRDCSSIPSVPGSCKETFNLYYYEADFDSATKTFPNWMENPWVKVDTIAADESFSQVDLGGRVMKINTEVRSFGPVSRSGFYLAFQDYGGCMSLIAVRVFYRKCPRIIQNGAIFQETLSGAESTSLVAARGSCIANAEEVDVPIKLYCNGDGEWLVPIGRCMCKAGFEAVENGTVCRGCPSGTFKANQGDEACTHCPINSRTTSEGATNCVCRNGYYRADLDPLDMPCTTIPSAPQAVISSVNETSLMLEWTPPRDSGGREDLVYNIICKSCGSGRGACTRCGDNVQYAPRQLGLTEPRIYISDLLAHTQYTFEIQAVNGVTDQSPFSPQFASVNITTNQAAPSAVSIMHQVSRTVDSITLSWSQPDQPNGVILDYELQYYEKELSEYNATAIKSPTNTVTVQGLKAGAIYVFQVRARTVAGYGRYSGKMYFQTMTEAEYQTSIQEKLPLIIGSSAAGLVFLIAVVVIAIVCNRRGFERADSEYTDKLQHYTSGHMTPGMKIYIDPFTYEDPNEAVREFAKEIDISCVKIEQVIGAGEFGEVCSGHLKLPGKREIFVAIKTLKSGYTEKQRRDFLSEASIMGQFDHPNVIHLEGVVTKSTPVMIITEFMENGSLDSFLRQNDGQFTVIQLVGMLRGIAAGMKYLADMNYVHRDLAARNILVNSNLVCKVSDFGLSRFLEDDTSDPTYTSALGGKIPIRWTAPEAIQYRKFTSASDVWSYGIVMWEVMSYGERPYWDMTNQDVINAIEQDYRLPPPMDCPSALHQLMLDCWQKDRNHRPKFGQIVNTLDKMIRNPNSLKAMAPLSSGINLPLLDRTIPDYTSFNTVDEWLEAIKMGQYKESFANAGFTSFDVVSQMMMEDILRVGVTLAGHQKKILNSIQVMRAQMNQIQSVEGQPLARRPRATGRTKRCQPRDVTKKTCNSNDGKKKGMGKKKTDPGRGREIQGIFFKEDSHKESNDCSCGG
The note with it: at 1 µM.

The target of assay [10] is T4, Ephrin type-B receptor 2 (Homo sapiens). As to conditions: at 10 µM.
Assay [11] addresses T5, Ephrin type-B receptor 3 (Homo sapiens) (UniProt P54753).
T5 sequence (whole entry): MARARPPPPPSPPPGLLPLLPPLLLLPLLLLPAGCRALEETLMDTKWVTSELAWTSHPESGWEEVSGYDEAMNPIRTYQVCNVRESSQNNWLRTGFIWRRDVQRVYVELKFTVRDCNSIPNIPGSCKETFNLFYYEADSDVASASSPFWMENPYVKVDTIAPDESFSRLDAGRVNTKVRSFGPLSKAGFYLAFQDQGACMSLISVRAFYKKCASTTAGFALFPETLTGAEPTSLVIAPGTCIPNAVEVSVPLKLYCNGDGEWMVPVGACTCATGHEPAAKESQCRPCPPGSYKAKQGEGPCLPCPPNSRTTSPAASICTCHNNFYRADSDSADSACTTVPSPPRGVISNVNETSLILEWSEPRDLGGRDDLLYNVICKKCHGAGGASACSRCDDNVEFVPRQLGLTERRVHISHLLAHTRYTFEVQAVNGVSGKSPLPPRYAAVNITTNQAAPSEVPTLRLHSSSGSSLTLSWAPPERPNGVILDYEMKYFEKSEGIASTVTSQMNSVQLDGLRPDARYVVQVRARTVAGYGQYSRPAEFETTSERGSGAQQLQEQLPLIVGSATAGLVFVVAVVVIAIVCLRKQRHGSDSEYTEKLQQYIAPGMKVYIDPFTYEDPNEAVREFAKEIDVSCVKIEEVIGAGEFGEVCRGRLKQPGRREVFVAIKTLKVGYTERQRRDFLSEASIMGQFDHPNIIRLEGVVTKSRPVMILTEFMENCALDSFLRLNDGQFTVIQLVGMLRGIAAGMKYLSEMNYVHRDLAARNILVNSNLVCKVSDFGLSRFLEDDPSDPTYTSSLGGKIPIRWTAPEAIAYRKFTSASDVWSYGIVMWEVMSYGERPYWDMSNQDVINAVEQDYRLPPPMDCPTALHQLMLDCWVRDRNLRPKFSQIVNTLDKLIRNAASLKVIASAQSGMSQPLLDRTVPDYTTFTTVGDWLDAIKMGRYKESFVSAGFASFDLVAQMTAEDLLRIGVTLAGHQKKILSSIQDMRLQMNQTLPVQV
The note with it: at 1 µM.

The target in assay [12] is T5, Ephrin type-B receptor 3 (Homo sapiens). As to conditions: at 10 µM.
Assay [13] has as its target T2, Ephrin type-B receptor 4 (Homo sapiens). As to conditions: at 1 µM.
For assay [14], the target named is Receptor tyrosine-protein kinase erbB-4 (Homo sapiens) (UniProt Q15303). The note with it: at 1 µM.

Receptor tyrosine-protein kinase erbB-4 (Homo sapiens), sequence (Q15303 whole entry): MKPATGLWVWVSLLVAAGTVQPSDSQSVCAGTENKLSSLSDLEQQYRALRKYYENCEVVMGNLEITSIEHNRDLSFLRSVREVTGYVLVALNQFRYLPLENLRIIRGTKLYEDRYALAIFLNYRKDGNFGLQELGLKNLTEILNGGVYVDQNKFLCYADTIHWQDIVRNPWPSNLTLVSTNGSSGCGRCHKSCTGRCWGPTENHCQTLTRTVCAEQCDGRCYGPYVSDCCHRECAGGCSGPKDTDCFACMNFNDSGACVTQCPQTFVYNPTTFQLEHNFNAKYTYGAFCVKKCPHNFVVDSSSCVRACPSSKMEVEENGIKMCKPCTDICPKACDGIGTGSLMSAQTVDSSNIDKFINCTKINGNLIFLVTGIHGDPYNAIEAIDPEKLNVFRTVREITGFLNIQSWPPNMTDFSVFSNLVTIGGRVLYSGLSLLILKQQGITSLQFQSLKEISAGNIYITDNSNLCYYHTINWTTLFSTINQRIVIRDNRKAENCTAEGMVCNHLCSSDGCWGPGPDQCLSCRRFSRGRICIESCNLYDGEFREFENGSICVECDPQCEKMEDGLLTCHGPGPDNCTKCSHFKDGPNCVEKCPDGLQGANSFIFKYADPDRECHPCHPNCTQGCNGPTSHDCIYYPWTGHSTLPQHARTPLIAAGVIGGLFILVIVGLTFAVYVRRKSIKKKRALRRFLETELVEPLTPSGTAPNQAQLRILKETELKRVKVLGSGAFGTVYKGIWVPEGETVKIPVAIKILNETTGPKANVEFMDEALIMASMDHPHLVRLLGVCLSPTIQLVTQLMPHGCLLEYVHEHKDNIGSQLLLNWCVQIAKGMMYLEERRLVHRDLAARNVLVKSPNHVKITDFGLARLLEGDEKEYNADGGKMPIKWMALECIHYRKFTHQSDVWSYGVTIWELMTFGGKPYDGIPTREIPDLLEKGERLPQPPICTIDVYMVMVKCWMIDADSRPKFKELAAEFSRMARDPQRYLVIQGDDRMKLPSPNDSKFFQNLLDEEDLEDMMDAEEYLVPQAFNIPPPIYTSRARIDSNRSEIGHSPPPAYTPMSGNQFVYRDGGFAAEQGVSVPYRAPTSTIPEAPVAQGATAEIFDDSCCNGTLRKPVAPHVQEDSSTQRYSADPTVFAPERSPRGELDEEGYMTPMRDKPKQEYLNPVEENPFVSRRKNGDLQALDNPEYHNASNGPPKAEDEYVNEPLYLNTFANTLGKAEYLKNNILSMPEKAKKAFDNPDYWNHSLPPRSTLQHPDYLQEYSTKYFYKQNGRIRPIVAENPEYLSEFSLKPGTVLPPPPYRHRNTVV
Ephrin type-A receptor 7 (Homo sapiens), sequence (Q15375 28-998 limits assumed): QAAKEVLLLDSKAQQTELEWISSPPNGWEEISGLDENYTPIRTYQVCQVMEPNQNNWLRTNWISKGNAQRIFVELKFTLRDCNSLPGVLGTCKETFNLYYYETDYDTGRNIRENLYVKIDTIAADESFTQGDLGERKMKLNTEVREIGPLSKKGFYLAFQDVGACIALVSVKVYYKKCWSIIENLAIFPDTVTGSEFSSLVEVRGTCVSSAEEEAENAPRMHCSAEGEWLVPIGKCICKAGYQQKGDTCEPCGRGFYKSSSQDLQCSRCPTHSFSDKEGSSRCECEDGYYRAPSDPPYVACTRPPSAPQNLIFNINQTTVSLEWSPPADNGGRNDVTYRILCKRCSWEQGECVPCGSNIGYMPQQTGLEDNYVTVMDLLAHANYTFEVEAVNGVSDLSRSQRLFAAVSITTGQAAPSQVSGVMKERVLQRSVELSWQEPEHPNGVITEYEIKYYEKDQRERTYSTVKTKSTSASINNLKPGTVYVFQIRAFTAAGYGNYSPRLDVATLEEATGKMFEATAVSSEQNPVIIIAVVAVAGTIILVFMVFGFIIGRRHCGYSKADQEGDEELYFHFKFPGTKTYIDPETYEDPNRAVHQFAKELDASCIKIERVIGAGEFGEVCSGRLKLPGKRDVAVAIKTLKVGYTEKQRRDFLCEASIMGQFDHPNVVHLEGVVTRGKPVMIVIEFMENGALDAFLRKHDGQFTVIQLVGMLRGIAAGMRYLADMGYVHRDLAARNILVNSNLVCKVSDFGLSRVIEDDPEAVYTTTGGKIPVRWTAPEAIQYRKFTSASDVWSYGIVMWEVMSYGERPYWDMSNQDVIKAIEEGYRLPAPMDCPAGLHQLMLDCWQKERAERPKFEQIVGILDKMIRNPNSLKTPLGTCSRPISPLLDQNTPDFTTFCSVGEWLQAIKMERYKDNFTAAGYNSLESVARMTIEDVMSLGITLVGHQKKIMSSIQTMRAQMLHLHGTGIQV
Focal adhesion kinase 1 (Homo sapiens), sequence (Q05397 2-1052 limits assumed): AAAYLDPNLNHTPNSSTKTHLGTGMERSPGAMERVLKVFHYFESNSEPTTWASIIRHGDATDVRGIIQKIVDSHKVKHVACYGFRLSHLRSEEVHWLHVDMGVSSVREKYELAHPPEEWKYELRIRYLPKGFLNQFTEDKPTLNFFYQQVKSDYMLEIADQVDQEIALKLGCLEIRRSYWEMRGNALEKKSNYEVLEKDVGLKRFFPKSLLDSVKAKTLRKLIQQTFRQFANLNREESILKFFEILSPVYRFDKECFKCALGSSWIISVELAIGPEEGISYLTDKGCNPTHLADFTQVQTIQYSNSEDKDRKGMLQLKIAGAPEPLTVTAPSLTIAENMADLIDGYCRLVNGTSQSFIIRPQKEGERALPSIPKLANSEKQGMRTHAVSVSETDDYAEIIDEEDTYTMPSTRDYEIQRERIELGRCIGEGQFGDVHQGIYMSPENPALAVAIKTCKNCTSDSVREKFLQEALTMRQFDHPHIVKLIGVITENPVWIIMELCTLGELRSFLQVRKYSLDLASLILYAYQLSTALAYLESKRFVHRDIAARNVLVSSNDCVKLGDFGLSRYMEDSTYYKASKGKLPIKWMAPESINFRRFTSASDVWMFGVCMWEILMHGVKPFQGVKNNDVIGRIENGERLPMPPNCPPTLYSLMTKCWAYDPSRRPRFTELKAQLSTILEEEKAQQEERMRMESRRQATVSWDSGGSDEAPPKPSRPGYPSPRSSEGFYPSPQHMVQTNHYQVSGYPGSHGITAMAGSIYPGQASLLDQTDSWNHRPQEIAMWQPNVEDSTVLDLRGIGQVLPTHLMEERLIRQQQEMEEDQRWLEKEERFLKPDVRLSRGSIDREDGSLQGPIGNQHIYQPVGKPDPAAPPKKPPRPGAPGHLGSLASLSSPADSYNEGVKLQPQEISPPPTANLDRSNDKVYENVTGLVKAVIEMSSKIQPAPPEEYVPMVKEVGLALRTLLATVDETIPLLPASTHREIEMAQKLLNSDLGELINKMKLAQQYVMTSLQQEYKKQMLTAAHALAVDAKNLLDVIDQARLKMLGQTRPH

A word on the residual activity: it is the signal under treatment as a percentage of the control signal. `O=C1NC(=O)C(c2c[nH]c3ccccc23)=C1c1c[nH]c2ccccc12`: the residual activity in assay [1] worked out at 99%; in [2], 67%; in [3], 83%; in assay [4] it was 39%; in assay [5], 82%; in assay [6], 73%. Also, the residual activity in assay [7] stood at 122%.

`NC(=O)c1ccc(-c2nc(-c3ccc4c(c3)OCCO4)c(-c3ccccn3)[nH]2)cc1`: the residual activity in assay [8] was 94%; in assay [3], 93%; in assay [4] it was 85%; in assay [9] it was 96%; in [10], 24%; in assay [11] it was 117% (inactive). Also, the residual activity turned out to be 98% in [12]; 85% in assay [13]; 41% in [5]; 89% in assay [14]; 59% in assay [6].
